Shown are actives, neighbours in structure and some others; about 3.9% of the full set was active somewhere.
CDK5 inh: inhibitors of human CDK5/p35 kinase, primary screen, biochemical, single concentration | Cyclin-dependent kinase 5 (Homo sapiens) + Cyclin-dependent kinase 5 activator 1 (Homo … | Recombinant CDK5/p35, ADP-Glo luminescence, 60 min | inhibition, % at 10 µM | 330,000 tested, 0.01% active | AID 488839, 2010;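 active = highest replicate inhibition of at least 50% and at least 75% of replicates reaching 50%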;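 note: plate controls were DMSO neutral control for no effect and GW8510 at 10 µM for full effect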
SUMO Mot1 rescue: yeast Mot1-301 growth rescue at high temperature, primary screen, SUMOylation pathway inhibitor project, S. cerevisiae, ATP luminescence, 38.5C; S. cerevisiae Mot1-301 growth rescue; percent above DMSO median, 100 means doubled; growth rescue, % at 18.8 µM; 320,000 tested, 1% active; AID 2716, 2010;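 active = every valid replicate shows activation above 250% relative to neutral control wells; inactive = the rest, any valid replicate at or below 250%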;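 note: OY570 slx delta 5 strain wells were the positive control but not used for scaling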
NSD2 HMT inh: NSD2 histone methyltransferase inhibitors, primary screen, biochemical, AlphaScreen, single concentration, set 2; NSD2 peptide methylation, 120 min; inhibition, % at 12.5 µM; Histone-lysine N-methyltransferase NSD2 (Homo sapiens), O96028; 310,000 tested, 0.54% active; in the data active = inhibition above about 50%
Glyco luc inh: increase of ERlucT glycosylation luciferase signal, primary screen, N-linked glycosylation inhibitor project, D54 ERlucT cells, luminescence, set 2; D54 ERlucT glycosylation luciferase reporter, 24 h; percent of 100 nM tunicamycin response; reporter increase, % at 12.5 µM; 360,000 tested, 0.23% active; AID 588692, 2011;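 active = mean luciferase reporter signal, scaled so untreated is 0 and the glycosylation-blocking control 100, at or above a set limit in every replicate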;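 note: luciferase carries N-glycosylation sites so blocking glycosylation raises the light; 0% = median of neutral control wells and 100% = median of 100 nM tunicamycin wells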
ALR inh: inhibitors of human ALR sulfhydryl oxidase, primary screen, biochemical, H2O2 detection, HRP-luminol luminescence, single point; FAD-linked sulfhydryl oxidase ALR (Homo sapiens), P55789; purified ALR, DTT oxidation; inhibition, % (test concentration not listed); 290,000 tested, 3.8% active; AID 485317, 2010;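 active = mean replicate inhibition above about 79%, with every replicate also reaching it, limit read from the data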
Target sequence (P55789 whole entry, looked up): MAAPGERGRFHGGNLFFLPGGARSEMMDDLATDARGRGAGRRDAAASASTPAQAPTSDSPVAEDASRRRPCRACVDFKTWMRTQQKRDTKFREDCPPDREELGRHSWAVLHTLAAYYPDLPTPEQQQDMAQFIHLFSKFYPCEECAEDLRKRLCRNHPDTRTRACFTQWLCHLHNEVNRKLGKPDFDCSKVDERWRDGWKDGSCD
CASP6 VEID inh: human caspase-6 inhibitors, primary screen, biochemical, VEID-R110 fluorescence, single point, set 2 | P55212 | purified caspase-6, Z-VEID-R110 cleavage fluorescence | inhibition, % at 12.5 µM | 350,000 tested, 0.53% active;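 active = mean inhibition across replicates at least about 35%, with every replicate also reaching that limit, limit read from the data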;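 note: 0% = median of neutral control wells and 100% = no fluorescence left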
Target sequence (P55212 24-179 limits assumed): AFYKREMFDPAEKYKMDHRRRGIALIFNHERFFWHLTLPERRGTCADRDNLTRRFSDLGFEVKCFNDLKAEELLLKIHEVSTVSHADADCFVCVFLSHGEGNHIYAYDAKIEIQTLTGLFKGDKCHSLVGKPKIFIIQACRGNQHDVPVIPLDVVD
Target sequence (P55212 194-293 limits assumed): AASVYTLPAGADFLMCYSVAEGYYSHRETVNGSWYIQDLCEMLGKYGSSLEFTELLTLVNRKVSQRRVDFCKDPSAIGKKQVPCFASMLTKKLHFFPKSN
* marks the source's active call; other numbers are inactive results; i = inactive; . = no result given; ! = a repeat was not active.

SMILES	CDK5 inh	SUMO Mot1 rescue	NSD2 HMT inh	Glyco luc inh	ALR inh	CASP6 VEID inh
CCCCN(CC)CCNC(=O)Cn1cc2c(n1)-c1c(oc(C(=O)N3CCCC3)c1C)CC2	0	-4	18	-3	-194	-30
Cc1cc(C(F)(F)F)nn1Cc1n[nH]c(=S)n1Cc1ccccc1	1	651	1	1	82*	.
C[C@@H]1CN([C@H](C)CO)C(=O)c2ccccc2-c2ccccc2CO[C@H]1CN(C)S(=O)(=O)c1cn(C)cn1	.	.	.	.	.	3
C=CCNc1nc(NCCCN2CCCC2=O)c2sc(-c3ccccc3)cc2n1	.	.	16	3	.	-5
CN1CCc2c(sc3c2c(=O)n(-c2cccc(Cl)c2)c2nncn32)C1	2	-2	13	-1	-14	.
C[C@H](CO)N1C[C@H](C)[C@H](CN(C)Cc2ccc3c(c2)OCO3)Oc2ccc(NC(=O)CCC(F)(F)F)cc2C1=O	.	.	.	.	.	0
COc1cc(C(=O)NC2CCN(C)CC2)ccc1Nc1ncc2c(n1)N(Cc1ccccc1)CCC(=O)N2C	1	.	.	105*	.	-64
O=C(COC(=O)Cc1ccc(Cl)c(Cl)c1)NCc1ccco1	-1	103	0	-1	8	7
O=C1OCC2=Nc3cccc4cccc(c34)N12	.	.	-3	.	.	0
Cc1cccc(NC(=O)CSCC(=O)Nc2ccccc2N2CCCCC2)c1	0	-14	-1	-3	-9	6
O=C1NN(c2ccccc2)C(=O)/C1=C\c1coc2ccc(O)cc2c1=O	-6	19	10	1	99*	39*
COc1ccccc1-n1c(SCC(=O)N2CCOCC2)nc(O)cc1=O	-3	165	-3	3	-3	7
COc1ccc(CSc2nnc(C)n2N)cc1[N+](=O)[O-]	1	3	2	0	-4	-2
C[C@@H]1CN([C@@H](C)CO)C(=O)c2c(c3ccccc3n2C)-c2ccccc2CO[C@@H]1CN(C)C(=O)c1ccccc1	.	.	.	.	.	-1
CCN(CC)CCCN(Cc1cc2cc(OC)ccc2[nH]c1=O)C(=O)Nc1ccccc1	.	12	.	.	-6	.
COc1c(Cl)cc(C(=O)NN)cc1Cl	1	13	-3	3	89*	1
Cc1cc(NCCCn2ccnc2)n2nc(-c3ccc(Cl)cc3)cc2n1	1	21	-1	3	97*	-20
Cc1nn(C)cc1C(=O)NNC(=S)Nc1ccccc1	1	-14	-1	3	88*	.
Cc1ccc(C2(C)NC(=O)N(CC(=O)Nc3ccc(S(=O)(=O)Nc4nccs4)cc3)C2=O)cc1 (stereo unspecified)	0	9	0	-1	96*	5
O=C(COC(=O)c1ccc(Br)o1)Nc1ncc([N+](=O)[O-])s1	0	7	1	1	97*	48*
C[C@@H]1CCCCO[C@@H](CN(C)C(=O)Cc2ccccc2)[C@H](C)CN([C@@H](C)CO)C(=O)c2cc(NC(=O)Nc3cccc4ccccc34)ccc2O1	.	.	.	.	.	1
CCOC(=O)CSc1nc2ccc(N)cc2s1	-1	178	1	1	99*	.
Cc1ccc(C)c(NC(=O)CN(C)C(=O)c2cccc(Oc3ccccc3)c2)c1	1	-4	-4	-1	-3	-3
CCC(=O)N[C@H]1CC[C@@H](CCNC(=O)Nc2ccc(F)cc2)O[C@H]1CO	.	.	.	.	.	-1
S=c1[nH]nc(-c2ccco2)n1/N=C/C=C/c1ccccc1	4	.	8	-1	98*	.
SMILES	CDK5 inh	SUMO Mot1 rescue	NSD2 HMT inh	Glyco luc inh	ALR inh	CASP6 VEID inh
Cc1ccc(C(=O)Nc2ccccc2C(=O)N2CC(C)OC(C)C2)cc1 (stereo unspecified)	.	.	-1	46*	.	0
CCOc1ccccc1NC(=O)CN(c1ccc(OC)cc1)S(=O)(=O)c1c(C)noc1C	-3	-14	-1	34*	-5	.
C[C@@H]1CN([C@H](C)CO)C(=O)c2cc(NS(=O)(=O)c3ccccc3)ccc2O[C@@H](C)CCCCO[C@H]1CN(C)S(=O)(=O)c1ccc(F)cc1	.	.	.	.	.	1
C[C@H](CO)N1C[C@H](C)[C@H](CN(C)Cc2ccc(C(=O)Nc3ccccc3N)cc2)Oc2ccc(NS(=O)(=O)c3ccc(Cl)cc3)cc2C1=O	.	.	.	.	.	0
Cc1cc(C)cc(NC(=O)CSc2nc3c(c(=O)n2C)SC(C)C3)c1 (stereo unspecified)	-5	i	.	0	97*	-1
COc1ccc(-n2c(SCC(=O)Nc3ccc(Cl)cc3)nc(O)c(Cc3ccccc3)c2=O)cc1	-2	2	9	0	56	-3
C[C@@H]1CN([C@H](C)CO)C(=O)c2cccc(NS(=O)(=O)c3ccc(Cl)cc3)c2O[C@H]1CN(C)C(=O)Nc1ccccc1	.	.	.	.	.	1
CCCCn1c(/C=C/c2ccco2)nc2ccccc21	-4	12	-2	3	.	2
Cc1cc(NC(=O)C2CCCN(S(=O)(=O)c3cnc[nH]3)C2)ccc1Br (stereo unspecified)	-3	6	.	1	93*	0
S=c1[nH]nc(-c2ccco2)n1/N=C/c1cccc(Cl)c1Cl	3	55	12	-1	96*	1
COc1ccccc1C#Cc1cnc2c(c1)C(=O)N([C@H](C)CO)C[C@@H](C)[C@@H](CN(C)C(=O)CC1CC1)O2	.	.	.	.	.	-1
CC(C)C#Cc1cnc2c(c1)C(=O)N([C@@H](C)CO)C[C@H](C)[C@@H](CN(C)C(=O)Nc1cc(F)ccc1F)O2	.	.	.	.	.	-3
COc1ccccc1-c1ccc2c(c1)O[C@@H](CN(C)C(=O)c1cccnc1)[C@H](C)CN([C@H](C)CO)S2(=O)=O	.	.	.	.	.	4
S=c1[nH]nc(Cc2noc3ccccc23)n1-c1ccccc1	0	-22	-2	2	86*	13
COC(=O)c1ccc(C2C(C#N)=C(N)Oc3cc(O)ccc32)cc1 (stereo unspecified)	1	-16	-1	3	3	9
CN(CCCNC(=O)C1CCC(=O)N1Cc1ccccc1Cl)c1ccccc1 (stereo unspecified)	1	-1	9	1	98*	.
COCC(=O)N(C)C[C@@H]1Oc2ncc(C3=CCCC3)cc2C(=O)N([C@H](C)CO)C[C@H]1C	.	.	.	.	.	1
CCn1c(CS(=O)Cc2ccc(Cl)cc2Cl)nnc1SCc1c(Cl)cccc1Cl (stereo unspecified)	2	6	-3	-1	99*	1
N=C1C(c2nc3ccccc3s2)=C(O)CN1Cc1ccco1	-6	8	3	0	98*	.
O=C(N[C@H]1CC[C@H](CCn2cc(C3(O)CCCC3)nn2)O[C@@H]1CO)C1CC1	.	.	.	.	.	-2
COC(=O)/C(=N/Nc1cccc(C)c1)N1CCCc2ccccc21	-2	20	-2	0	99*	.
CO[C@H]1CN(C)C(=O)c2cc(NS(=O)(=O)Cc3ccccc3)ccc2OC[C@@H](C)NC[C@H]1C	.	.	.	.	.	-3

High-throughput results: PubChem, Broad Institute
